GRIN3A LBD mod – NR3A (human) ligand-binding domain modulation. NR3A LBD differential scanning fluorimetry, Tm shift; 0% = protein alone, 100% = glycine-bound protein. Tm shift relative to glycine control, % at 25 µM. 340,000 tested, 2.5% active;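 active = melting temperature shift of at least 10% of the positive control shift, at one fixed dose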
UBC13 polyUb – inhibitors of human UBC13 polyubiquitin chain formation; P61088; inhibition, % at 20 µM; TR-FRET; 330,000 tested, 0.47% active; in the data active = inhibition above about 45%, passing the limit was not always enough; inconclusive = no clear call, values can overlap the other calls
Target sequence (P61088 whole entry, looked up): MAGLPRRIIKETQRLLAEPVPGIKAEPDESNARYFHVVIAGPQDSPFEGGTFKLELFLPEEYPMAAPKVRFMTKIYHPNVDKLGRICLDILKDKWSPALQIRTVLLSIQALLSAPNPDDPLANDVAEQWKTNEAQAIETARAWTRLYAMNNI
sPLA2-III inh – Inhibits HGIII-sPLA2 liposome hydrolysis, primary screen | QFRET BODIPY PC-A2 liposome hydrolysis, fluorescence | inhibition, % at 12.2 µM | 370,000 tested, 0.56% active;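 active = inhibition above mean plus 3 SD of compounds lying within the high and low control bounds, cut at about 19% in these data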;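 also: 0% = median of test compound wells and 100% = no enzyme DMSO wells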
SUMO HTRF inh – inhibitors of human SUMOylation (UBC9) | HTRF SUMOylation assay, SAE1/SAE2 + UBC9, in vitro | inhibition, % at 35 µM | 290,000 tested, 0.36% active | AID 2006; in the data active = inhibition above about 50%, passing the limit was not always enough; inconclusive = no clear call, values can overlap the other calls
Target sequence (P63279 whole entry, looked up): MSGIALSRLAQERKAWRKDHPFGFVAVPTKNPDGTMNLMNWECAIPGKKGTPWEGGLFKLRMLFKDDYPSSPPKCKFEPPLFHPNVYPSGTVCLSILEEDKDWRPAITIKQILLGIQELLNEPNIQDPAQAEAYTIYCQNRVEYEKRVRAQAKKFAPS
* = called active by the depositor; ? = inconclusive; nt = not tested or not shown. A selection: hits, their analogues and other compounds. The true share with any hit is near 3.3%.

SMILES | GRIN3A LBD mod | UBC13 polyUb | sPLA2-III inh | SUMO HTRF inh
CC1=Nc2ccccc2/C1=C\c1sc(Nc2ccc(C)cc2)nc1O | 21* | -2 | -80 | -1
COC(=O)c1[nH]c2ccc(C)cc2c1NC(=O)C1=COCCO1 | 0 | -8 | -12 | 16
Cc1ccc(-n2[nH]c(C)c(/C=N/Nc3ccc([N+](=O)[O-])cc3[N+](=O)[O-])c2=O)cc1 | 22* | -183 | 12 | -22
COC(=O)c1cc2ccccc2c(-c2c(O)ccc3ccccc23)c1O | 12* | 4 | -12 | -13
C#CCOCCOCCOCCNc1nc(N2CCN(C(=O)C(Cc3ccc(O)cc3)n3cc(C(N)CC(C)C)nn3)CC2)nc(N2CCN(C(=O)C(Cc3cc4ccccc4[nH]3)n3cc(C(N)C(C)CC)nn3)CC2)n1 (configuration not stated) | nt | 77* | nt | -16
COc1cc(/C=C(\C#N)C(=O)NCC2CCCO2)ccc1OCC(=O)O (configuration not stated) | -2 | -2 | 10 | 16
CC(C)CNC(=O)OCc1cn(Cc2ccc(C(F)(F)F)cc2)nn1 | nt | nt | 2 | nt
O=C(c1ccc(S(=O)(=O)Cc2ccccc2F)c([N+](=O)[O-])c1)N1CCCCCC1 | -4 | -10 | -6 | 16
O=C(NCCCO)Nc1ccc2nc(-c3ccco3)c(-c3ccco3)nc2c1 | nt | 24 | nt | 93*
COc1ccc(CNc2cc(NCCCO)c([N+](=O)[O-])c3nonc23)cc1 | 1 | -33 | -5 | 96*
COc1ccc2ccccc2c1/C=N/NC(=O)c1nnn(-c2nonc2N)c1C(C)C | 13* | -22 | -19 | 3
Cc1ccc(NC(=O)Nc2nnc(Cc3ccc([N+](=O)[O-])cc3)s2)cc1 | 22* | -12 | 3 | 41
O=C(Nc1ccc2oc(=O)ccc2c1)c1ccc(-c2ccc(Cl)cc2)o1 | 27* | 8 | -3 | 22
Cc1ccc(NC(=O)CN2C(=O)S/C(=C\c3cccn3-c3cccc(C(=O)O)c3)C2=O)c(C)c1 | -7 | -55 | nt | 83*
NC(=O)c1oc2ccccc2c1NC(=O)c1nc2ccccc2s1 | -14 | -2 | -7 | 10
O=C(CSc1nc2ccc(Cl)cc2[nH]1)c1ccc2c(c1)OCO2 | -16 | -5 | 3 | -20
Cc1cc(Nc2ncc(Cl)cc2Cl)n(-c2ccccn2)n1 | -2 | nt | 6 | 24
Cn1nnnc1Sc1ncnc2scc(-c3cnc(N)nc3)c12 | nt | nt | -4 | nt
O=C(COC(=O)CCc1c[nH]c2ccccc12)NCc1ccc(Cl)cc1 | -5 | 11 | -98 | -2
CCC(CC)c1nn2c(N)c(/C=C3\C=Nc4ccccc43)c(=O)nc2s1 | 11* | -12 | -6 | 20
O=C(CCCOc1ccc(Cl)cc1Cl)N/N=C/c1ccccc1O | 18* | -1 | -7 | -24
CCNS(=O)(=O)c1ccc(NC(=O)Nc2cc(C)ccc2OC)cc1 | 20* | -5 | -24 | 7
CN(C)CCCNC(=O)c1ccccn1 | -1 | 5 | 1 | 6
O=C(Nc1ccc([N+](=O)[O-])cc1)Nc1ccc(Cl)cc1F | 22* | -1 | 6 | 24
Cc1c(CCC(=O)NCCCn2ccnc2)c(=O)oc2c(C)c3oc4c(c3cc12)CCCC4 | -5 | 53* | nt | 18
SMILES | GRIN3A LBD mod | UBC13 polyUb | sPLA2-III inh | SUMO HTRF inh
Cc1[nH]n(-c2ccccc2)c(=S)c1C=Nc1ccc([N+](=O)[O-])cc1 | 23* | nt | 10 | -14
CCc1ccc(-c2cc(C)no2)cc1S(=O)(=O)Nc1cc(C)on1 | 31* | -6 | -6 | 11
CC(C)C[C@@H](CN1CCCC1CN1C(=S)NC[C@@H]1Cc1ccc(O)cc1)N1C[C@H](Cc2ccccc2)N(CC2CCCCC2)C1=S (some centres not stated) | 9 | nt | -16 | nt
NC(=S)NNC(=O)c1cc(C(F)(F)F)cc(C(F)(F)F)c1 | 31* | -7 | 9 | 7
CCOC(=O)N1CCN(C(=O)C[C@H]2C[C@@]3(C(=O)OC)C(=C[C@H](C(C)(C)C)O[C@@H]3C)N(Cc3cccc4ccccc34)C2=O)CC1 | nt | nt | -12 | nt
COc1cccc(-c2ccc(CC[C@H]3O[C@H]4CC[C@@H](CO)O[C@H]4C[C@H]3NC(=O)c3cnccn3)cc2)c1 | nt | nt | -22 | nt
CCCCN(CCCC)C(=O)C1CC=CCC1C(=O)O (configuration not stated) | 1 | 0 | 2 | 2
O=C(OC12CCCN(C1)/C(=C/c1ccccc1)C2)c1cccc(F)c1 (configuration not stated) | nt | nt | -3 | nt
CCOc1ccc(NC(=O)Cc2ccc(NC3=NC4CS(=O)(=O)CC4S3)cc2)cc1 (configuration not stated) | 0 | -2 | 4 | 11
NS(=O)(=O)c1ccc(NC(=O)c2cc(-c3ccccc3O)n[nH]2)cc1 | 34* | 3 | -32 | -4
CCOc1ccccc1Oc1c(C)oc2cc(OC(=O)c3ccco3)ccc2c1=O | 0 | 12 | 2 | 37
CCOC(=O)c1ccc(NC(=O)COc2ccc(-n3cnnn3)cc2)cc1 | 31* | -13 | -1 | -2
O=C(CNc1cccc(S(=O)(=O)N2CCCC2)c1)Nc1cccc(F)c1 | 0 | 0 | -3 | nt
O=C1S/C(=C\c2ccccn2)C(=O)N1Cc1ccccc1F | 13* | 2 | -5 | 22
COc1ccc(C=CC(=O)c2ccc(OC)c(OC)c2O)cc1OC | 2 | nt | -1 | nt
Cc1ccc(-c2csc(Nc3ccc(S(N)(=O)=O)cc3)n2)o1 | 5 | 11 | -6 | -3
Nc1nonc1N/N=C\c1ccccc1 | 18* | 4 | 14 | -2
COc1ccc(-n2c(SCC(=O)Nc3cc(C)c(NC(=O)c4ccccc4)cc3OC)nnc2-c2cccnc2)cc1 | nt | nt | -5 | nt
CCN(CC)c1nc(C)nc2c1nnn2Cc1ccccc1 | nt | nt | 5 | nt
O=C(/C=C/c1ccccc1)NC(NC(=S)Nc1cccc(Cl)c1)C(Cl)(Cl)Cl (configuration not stated) | 29* | -16 | -8 | 34
CCCCNS(=O)(=O)CC1NCc2ccccc21 (configuration not stated) | nt | nt | 8 | nt
O=C(CSc1nnc(-c2cnccn2)n1-c1ccccc1)c1ccc(F)cc1 | nt | nt | -33 | nt
Cc1ccccc1CN1CCCCC(NC(=O)c2ccc(F)cc2F)C1=O (configuration not stated) | nt | nt | 5 | nt
CCOc1ccc(C(=O)Nc2ccc(NC(=O)c3ccco3)c(Cl)c2)cc1Br | 40* | 1 | -2 | 0
O=C(Cc1c(C(=O)O)[nH]c2ccc(Cl)cc12)Nc1ccc2c(c1)OCCO2 | 12* | -9 | -43 | 7
SMILES | GRIN3A LBD mod | UBC13 polyUb | sPLA2-III inh | SUMO HTRF inh
COc1ccc(OC)c(-c2cn(S(=O)(=O)c3ccccc3)nc2N)c1 | 17* | -7 | -3 | 12
CCN(C[C@H]1N[C@@](Cc2ccccc2)(C(=O)OC)[C@H]2C(=O)N(Cc3ccccc3)C(=O)[C@@H]12)C(=O)Nc1ccc(F)cc1 | -2 | 6 | -9 | nt
CCCCCC1CC(CC(=O)NC(=S)Nc2ccc([N+](=O)[O-])cc2)C(=O)O1 (configuration not stated) | 15* | -3 | -9 | -53
CCOC(=O)/C(C#N)=C1/C=C(C)NC(c2ccccc2O)=N1 | 14* | 20 | -12 | 10
Cc1cccc(-n2nc3c(c2NC(=O)c2ccco2)CS(=O)C3)c1C (configuration not stated) | -1 | -11 | -2 | 18
CCOC(=O)[C@@]12CCCC=C1N(CCc1ccc(Cl)cc1)C(=O)[C@H]2CC(=O)NCCc1ccccc1OC | nt | nt | -11 | nt

Screening data (PubChem)
